Screens deposited in PubChem by Broad Institute.
ROS inducer: raises reactive oxygen species in U2OS cancer cells; ROS induction (% of piperlongumine), % at 10 µM; AID 624156; actives 2% (n = 46,000); U2OS ROS induction, H2DCF-DA fluorescence; in the data active means ROS induction above about 79%, passing the limit was not always enough; inconclusive means no clear call, values can overlap the other calls
NOMO-1 viab: STK33 inhibitor candidate reducing NOMO-1 cell viability. NOMO-1 AML viability, CellTiter-Glo luminescence, 72 h. inhibition, % (concentration not given with the values). actives 7.5% (n = 37,000). AID 2330; in the data active means inhibition above about 80%; inconclusive means no clear call, values can overlap the other calls
PD-1 reverse act: reversal of PD-1 mediated T-cell inhibition; primary human CD4 T cells, PD-L1 beads, CellTiter-Glo 96 h; activation, % (test concentration not listed); 29,000 tested, under 10 active; AID 2316; call rule not given here
YB-1 expression: YB-1 expression inhibition | delta delta Cp (YB-1 minus CDIP) (test concentration not listed) | U2OS, qRT-PCR YB-1 vs CDIP delta delta Cp, 16 h; stronger effect = higher value; zero = DMSO, each unit about twofold | actives 0.37% (n = 30,000);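 active means delta delta Cp rounded down to an integer at or above 3, about 3 SD of DMSO wells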;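 further: higher means less YB-1 transcript or more CDIP transcript relative to DMSO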
Numbers stand for hits; n = inactive; u = inconclusive; x = no result shown; ! = not confirmed by another sample. The full list was thinned out, with hits kept by preference.

SMILES	ROS inducer	NOMO-1 viab	PD-1 reverse act	YB-1 expression
C[C@@H]1CN([C@@H](C)CO)C(=O)c2cc(NS(=O)(=O)c3cccs3)ccc2O[C@@H]1CN(C)Cc1ccc(C(=O)Nc2ccccc2N)cc1	n	111.3	n	n
C[C@@H]1CN([C@@H](C)CO)C(=O)c2cccc(NC(=O)CCCCCC(=O)Nc3ccccc3N)c2O[C@@H]1CN(C)Cc1ccc2c(c1)OCO2	n	u	n	n
Cn1c(/C=C/C=C/N2CCCC2)nc2ccccc2c1=O	n	120.5	n	n
C[C@@H]1CCCCO[C@@H](CN(C)Cc2ccc(C(=O)Nc3ccccc3N)cc2)[C@@H](C)CN([C@H](C)CO)C(=O)c2cc(NS(C)(=O)=O)ccc2O1	n	u	n	n
O=C1N(CCS(=O)(=O)c2ccccc2)Cc2ccccc2[C@H]2OC(c3ccc(OCCCO)cc3)=N[C@@]12Cc1ccccc1	117	x	x	n
COc1ccc(S(=O)(=O)N(C)C[C@H]2Oc3c(NC(=O)c4nc5ccccc5s4)cccc3C(=O)N([C@H](C)CO)C[C@@H]2C)cc1	n	n	x	n
C[C@@H]1CCCCO[C@H](CN(C)Cc2ccc(C(=O)Nc3ccccc3N)cc2)[C@@H](C)CN([C@H](C)CO)C(=O)c2cc(NS(=O)(=O)c3ccc(F)cc3)ccc2O1	n	128	n	n
C[C@@H]1CN([C@H](C)CO)C(=O)Cc2cc(NS(=O)(=O)c3cccs3)ccc2O[C@H]1CN(C)Cc1ccc(C(=O)Nc2ccccc2N)cc1	n	n	n	n
COc1ccc(CCNS(=O)(=O)c2ccc(OC)c(Cl)c2Cl)cc1OC	x	n	x	x
C[C@H]1CN([C@@H](C)CO)C(=O)Cc2cc(NC(=O)Cc3cn(C)c4ccccc34)ccc2O[C@H]1CN(C)Cc1ccc(C(=O)Nc2ccccc2N)cc1	n	120	n	n
CC(C)N(C(=O)Cn1ncc2c(=O)oc3ccccc3c21)C1CCCCC1	n	x	x	x
C[C@H](CO)N1C[C@H](C)[C@H](CN(C)Cc2ccc(C(=O)Nc3ccccc3N)cc2)Oc2ccc(NC(=O)Nc3cccc4ccccc34)cc2CC1=O	n	141	n	n
CC1(C)CC[C@]2(C(=O)O[C@@H]3O[C@H](CO)[C@@H](O)[C@H](O)[C@H]3O)CC[C@]3(C)C(=CCC4[C@@]5(C)CC[C@H](O[C@@H]6O[C@H](C(=O)O)[C@@H](O)[C@H](O)[C@H]6O)C(C)(C)C5CC[C@]43C)C2C1 (some centres not stated)	n	115.4	n	n
COc1ccc(NC(=O)Nc2ccc3c(c2)CC(=O)N([C@H](C)CO)C[C@H](C)[C@H](CN(C)Cc2ccc(-c4ccccc4)cc2)O3)cc1	n	n	n	n
COc1ccc(-c2nc3cc(C(C)C)ccc3o2)cc1NC(=O)COc1ccc(C)cc1	n	n	n	x
C[C@H]1CN([C@@H](C)CO)C(=O)c2cccc(NC(=O)CCCCCC(=O)Nc3ccccc3N)c2O[C@H]1CN(C)Cc1ccc(-c2ccccc2)cc1	u	122	n	n
COc1ccc(S(=O)(=O)N(C)C[C@@H]2Oc3c(NC(=O)c4nc5ccccc5s4)cccc3C(=O)N([C@H](C)CO)C[C@@H]2C)cc1	n	117.0	n	n
O=C(NCc1ccccc1)C(Cc1ccccc1)NS(=O)(=O)c1ccc(Br)cc1 (configuration not stated)	n	x	x	x
CCC(Sc1nnc2c3ccccc3n(C)c2n1)C(=O)Nc1cccc2ccccc12 (configuration not stated)	n	n	n	x
COc1ccc(NC(=O)Nc2ccc3c(c2)CC(=O)N([C@H](C)CO)C[C@@H](C)[C@@H](CN(C)Cc2ccc(-c4ccccc4)cc2)O3)cc1	n	112	n	n
COc1ccc(S(=O)(=O)c2c(C(=O)c3ccccc3)cnc3cc(OC)c(OC)cc23)cc1	n	x	x	x
CN(C(=O)c1c[nH]c2ccc(S(=O)(=O)N3CCC4(CC3)OCCO4)cc2c1=O)C1CCCCC1	n	x	x	x
CC1=C(CO)C(=O)OC([C@@H](C)C2CC[C@H]3C4C[C@H]5O[C@]56[C@@H](O)C=CC(=O)[C@]6(C)C4CC[C@]23C)C1 (some centres not stated)	138	120	n	n
CC(C)NC(=O)Nc1ccc2c(c1)C(=O)N([C@H](C)CO)C[C@H](C)[C@H](CN(C)Cc1ccc(C(=O)Nc3ccccc3N)cc1)OCCCC[C@@H](C)O2	n	n	n	n
C[C@@H]1CN([C@@H](C)CO)C(=O)c2cccc(NC(=O)Nc3ccc(F)cc3)c2O[C@@H]1CN(C)S(=O)(=O)c1ccc(F)cc1	n	85	x	n
SMILES	ROS inducer	NOMO-1 viab	PD-1 reverse act	YB-1 expression
C[C@@H]1CN([C@@H](C)CO)C(=O)c2cc(NC(=O)Nc3ccc(F)cc3)ccc2O[C@@H]1CN(C)Cc1ccc(Cl)c(Cl)c1	n	113	n	n
Cc1ccc(S(=O)(=O)N[C@H](Cc2ccccc2)C(=O)CCl)cc1	n	98	n	n
CC(=O)c1cccc(-n2c(CCC(=O)O)ccc2-c2ccc(Br)cc2)c1	n	n	n	x
Cc1noc(C)c1S(=O)(=O)Nc1ccc2c(c1)C(=O)N([C@@H](C)CO)C[C@@H](C)[C@@H](CN(C)Cc1ccc(C(=O)Nc3ccccc3N)cc1)O2	n	107.5	n	n
Cc1noc(C)c1S(=O)(=O)N(C)C[C@H]1OCCCC[C@@H](C)Oc2ccc(NS(=O)(=O)c3ccc(Cl)cc3)cc2C(=O)N([C@H](C)CO)C[C@@H]1C	110.3	n	x	n
C=C1C(=O)O[C@@H]2/C=C(\CO)CCC/C(C)=C/[C@H](O)C12 (some centres not stated)	n	116.1	n	n
C[C@H](CO)N1C[C@H](C)[C@H](CN(C)C(=O)Nc2cccc3ccccc23)Oc2ncc(-c3cccc(F)c3)cc2C1=O	n	x	x	n
C[C@@H]1CN([C@H](C)CO)C(=O)Cc2cc(NC(=O)Nc3ccc(C(F)(F)F)cc3)ccc2O[C@H]1CN(C)Cc1ccc(Oc2ccccc2)cc1	n	112.2	x	n
COC(=O)c1sc(SCCOC(=O)c2ccccc2Cl)c2c1CC(C)(C)CC2=O	n	n	n	n
COc1ccc(NC(=O)Nc2ccc3c(c2)CC(=O)N([C@@H](C)CO)C[C@H](C)[C@H](CN(C)Cc2ccc(C(=O)O)cc2)O3)cc1	133	n	n	n
CC(C)(C)c1ccc(C(=O)N2CCN(c3ccc([N+](=O)[O-])c(NCc4cccnc4)c3)CC2)cc1	106	111	n	x
CCOC(=O)C1CCN(C(=S)NC2Cc3ccccc3C2)CC1	n	x	x	x
C[C@@H]1CN([C@H](C)CO)C(=O)c2cc(NC(=O)Cc3cn(C)c4ccccc34)ccc2O[C@H]1CN(C)Cc1ccc(-c2ccccc2)cc1	n	95.7	n	n
COC(=O)CCCCCCC(=O)N/N=C/c1ccc(O)c2ccccc12	n	x	x	n
COc1cc([C@@H]2C3C=C([C@H]4Oc5cc(O)cc(O)c5C(=O)[C@@H]4O)[C@H]4[C@@H]2COC4(O)C3=O)ccc1O	n	n	n	n
Cc1ccc(S(=O)(=O)N(C)C[C@H]2OCCCC[C@@H](C)Oc3ccc(NS(=O)(=O)c4c(C)noc4C)cc3C(=O)N([C@H](C)CO)C[C@@H]2C)cc1	n	n	x	n
C[C@H](CO)N1C[C@H](C)[C@@H](CN(C)Cc2ccc(C(F)(F)F)cc2)Oc2c(NC(=O)C3CCCCC3)cccc2C1=O	n	99.4	n	n
O=C(Oc1ccc(N(Cc2cccs2)C2=NS(=O)(=O)c3ccccc32)cc1)c1ccccc1	n	n	n	n
CC[C@]12CCCN3CCc4c(n(c5ccccc45)[C@@](O)(C(=O)OC)C1)[C@@H]32	n	n	x	n
Cc1noc(C)c1S(=O)(=O)Nc1cccc2c1O[C@@H](CN(C)Cc1ccc(C(=O)O)cc1)[C@@H](C)CN([C@@H](C)CO)C2=O	n	n	n	n
C[C@@H]1CN([C@H](C)CO)C(=O)c2cccc(NC(=O)CCCCCC(=O)Nc3ccccc3N)c2O[C@H]1CN(C)Cc1ccncc1	n	n	n	n
C[C@@H]1CN([C@H](C)CO)C(=O)Cc2cc(NC(=O)Cc3cn(C)c4ccccc34)ccc2O[C@@H]1CN(C)Cc1ccc(C(=O)Nc2ccccc2N)cc1	86	n	n	n
Cc1ccc(Cn2c(=O)cc(C(=O)NCc3cccs3)c3ccccc32)cc1	n	x	x	x
CC1(c2ccccc2)OC(=O)C2C3CCCCC3=C3CCCCC3C21 (configuration not stated)	n	x	x	x
O=S(=O)(Cc1ccc(Cl)cc1)NCc1ccccn1	x	n	x	x
